Cycloheximide cs: counter-screen for Shiga toxin inhibitors: cycloheximide protein synthesis inhibition; max response, %; 300,000 compounds, 12% hits; cell reporter, cycloheximide protein synthesis inhibition counterscreen; AID 2314; in the data active means max response mostly above about 13%, no sharp cut-off; inactive means mostly below about 14%; further: read at 38.3 µM for the half of the compounds with a filed dose; 0% is about no effect
Shiga toxin inh: blocks Shiga toxin action in Vero cells; 290,000 compounds, 9.2% hits; inhibition, % at 38.7 µM; Vero cells, Shiga toxin protein synthesis inhibition reporter; in the data active means inhibition mostly above about 28%, no sharp cut-off; inactive means mostly below about 43%; further: 0% is about no effect
NS1 inh: inhibitors of influenza NS1 protein function; Potency, µM (highest dose often 46.1 µM), for the others: at the highest dose activity, positive = more growth; 270,000 compounds, 0.4% hits; AID 2326; calls by dose curve; further: potency means the concentration at half of the fitted maximal effect; actives are rising curves; nearly all actives have a fitted effect of over 50% in size
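Recovery from NS1-induced slow growth read by OD600 in budding yeast switched to galactose assay medium (pH 6.0, -URA) at 1:100 dilution. Compound 23 nl per well; the matching strain lacking NS1 serves as control.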
Tb PYK inh: inhibitors of Trypanosoma brucei pyruvate kinase; Q57TT1; TbPYK enzyme, Kinase-Glo Plus ATP luminescence, 45 min; Potency, µM (series often up to 76.8 µM), for inactives: at the highest dose activity, negative = inhibition, usual class: inhibitors; 410,000 compounds, 0.12% hits; AID 624173; further: potency means the concentration at half of the fitted maximal effect; on the % scale 0 is the no-effect control and ±100 the full control effect; nearly all actives have a fitted effect of over 50% in size
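Luminescent Kinase-Glo Plus end-point after 45 min room-temperature reaction of T. brucei pyruvate kinase started with 130 uM ADP (final). Buffer TEA 50 mM pH 7.2 with KCl, MgCl2, BSA, Tween-20; titration-based qHTS with fitted concentration-effect curves.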
SARS PLP yeast: blocks SARS-CoV papain-like protease in a yeast assay; S. cerevisiae expressing SARS-CoV PLpro, growth rescue; Potency, µM (series often up to 32.9 µM), for the others: at the top dose activity, positive = growth rescue, most hits filed as activators; 330,000 compounds, 0.19% hits; AID 485353; calls by dose curve; further: potency means the concentration at half of the fitted maximal effect; 0% is about no effect; nearly all actives have a fitted effect of over 55% in size
LmPK inh: inhibitors of Leishmania mexicana pyruvate kinase. Q27686. purified LmPK, Kinase-Glo ATP luminescence, 1 h. Potency, µM (series often up to 57.5 µM), for the others: top-dose activity change, negative = inhibition, hits mostly inhibitors. 290,000 compounds, 0.37% hits. AID 1721; further: potency means the concentration at half of the fitted maximal effect; on the % scale 0 is the no-effect control and ±100 the full control effect
Target sequence (Q27686 whole entry, looked up): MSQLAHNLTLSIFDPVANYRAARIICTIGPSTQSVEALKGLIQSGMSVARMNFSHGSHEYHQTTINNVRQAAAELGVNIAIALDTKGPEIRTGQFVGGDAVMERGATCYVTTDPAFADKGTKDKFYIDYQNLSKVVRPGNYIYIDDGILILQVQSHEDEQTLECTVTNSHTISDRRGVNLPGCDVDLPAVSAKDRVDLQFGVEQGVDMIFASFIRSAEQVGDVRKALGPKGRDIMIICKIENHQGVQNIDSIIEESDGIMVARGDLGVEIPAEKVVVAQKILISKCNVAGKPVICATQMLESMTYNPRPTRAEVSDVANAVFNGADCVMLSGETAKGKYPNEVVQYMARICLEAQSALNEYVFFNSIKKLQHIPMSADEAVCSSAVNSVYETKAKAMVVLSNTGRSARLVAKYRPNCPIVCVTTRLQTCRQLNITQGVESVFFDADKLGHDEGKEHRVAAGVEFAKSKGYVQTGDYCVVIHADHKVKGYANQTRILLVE
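qHTS format; LmPK 0.1 nM; substrates PEP 0.5 mM and ADP 0.1 mM. One-hour room-temperature incubation, then coupled luciferase luminescence; 0.5 nM enzyme wells mark activation.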
An asterisk follows results filed as active; ? = inconclusive; · = no result given; [ ] = remark or other dose. The full list was thinned out, with hits kept by preference. Unless noted, the call rests on the fitted dose curve; in most records, active means well fitted curve in the direction sought with a large enough effect; inconclusive means small, poorly fitted or top-dose-only effect, or another doubt; inactive means no such curve, though single readings can be large; an effect the other way counts as inactive or inconclusive.

SMILES	Cycloheximide cs	Shiga toxin inh	NS1 inh	Tb PYK inh	SARS PLP yeast	LmPK inh
Cc1cccc(CSCc2ccc(C(=O)NCCc3ccccc3)o2)c1	·	·	·	1%	·	·
CC1(C)CC(=O)C2=C(C1)Nc1ccccc1[S@]2=O	-1	11	0%	-2%	-1%	-11%
COc1ccc(C(=O)Nc2ccccc2C(=O)Nc2cc(C)ccn2)cc1	41*	·	2%	-8%	-10%	10%
Cc1ccc(C(=O)CNc2ccc(Cl)cc2)cc1	42*	86*	·	-7%	-16%	-6%
CCOCCCNC(=S)Nc1cc(OCC)c(NC(=O)c2ccco2)cc1OCC	-1	-10	3%	2%	0%	3%
CNc1cnn(-c2ccc(C)cc2)c(=O)c1Cl	40*	81*	1%	-13%	?	-4%
O=C(Nc1ccc2nc(-c3cccs3)[nH]c2c1)c1ccco1	27*	60*	1%	-14%	-22%	-7%
CN(CC(=O)Nc1ccccc1Cl)C(=O)CN1C(=O)NC(c2ccccc2)(c2ccccc2)C1=O	·	·	·	-4%	-13%	·
C=C(C)c1sc(-c2ccccc2)nc1C	·	·	·	2%	·	·
COc1ccccc1C=NN=Cc1ccccc1O	·	·	·	-9%	·	·
O=C(CC(=O)c1ccccc1)Nc1ccc(Cl)cc1	36*	80*	-3%	13%	-6%	-2%
COC(=O)Cc1ccc(NC(=S)N2CCCC(CO)C2)cc1 (configuration not stated)	-1	-24	-1%	-5%	3%	-1%
COC(=O)c1ccc(NC(=O)C(=O)N2CCCC2)cc1	38	76*	-5%	-4%	-2%	-8%
CCC(=O)N/N=c1/sc2ccccc2n1C	7	27	·	-18%	4%	2%
CCOC(=O)C1(COCc2ccccc2)CCCCC1=O (configuration not stated)	·	·	·	-2%	·	·
COC(=O)c1ccc(N2CN=C(c3ccc(C)cc3)NC2=S)cc1	10	13	1%	2%	-41%	1%
CC(=O)c1sc(NC(=O)c2cc(=O)c3ccccc3o2)nc1C	36*	60*	·	-7%	0%	1%
N#CCC(=O)N/N=C/c1ccccc1Cl	4	25	-2%	3%	0%	2%
CCOc1ccccc1CNC(=O)C1CCCN(c2ncnc3onc(-c4ccc(F)cc4)c23)C1 (configuration not stated)	·	·	·	0%	·	·
CC1CCN(C(=O)CNC(=O)Cc2ccccc2)CC1	23*	30*	-3%	-6%	-2%	0%
O=C(O)CSc1nc2c(cnn2-c2ccccc2)c(=O)n1-c1ccc(Br)cc1	-3	-8	?	4%	-10%	12%
CCc1c(C)sc(NC(=O)c2cc(-c3cccc(Cl)c3)on2)c1C#N	·	·	·	-6%	·	·
COc1ccc(NC(=O)N2CCc3ccccc3C2)c(OC)c1	16*	36*	1%	-9%	-8%	-1%
CC(C)(C)C1CCc2c(sc(NC(=O)c3ccco3)c2C(N)=O)C1 (configuration not stated)	15*	24	?	-2%	6%	2%
Cc1ccc(SCc2ccc(C(=O)Nc3nccs3)o2)cc1	38*	81*	0%	3%	-7%	-10%
SMILES	Cycloheximide cs	Shiga toxin inh	NS1 inh	Tb PYK inh	SARS PLP yeast	LmPK inh
O=C1c2ccccc2C(=O)c2c(Nc3ccc4c5c(cccc35)C(=O)c3ccccc3-4)cccc21	·	·	1%	·	·	·
COC(=O)N(C)C[C@@H]1OCc2ccccc2-c2c(n(C)c3ccccc23)C(=O)N([C@H](C)CO)C[C@@H]1C	·	·	·	-3%	·	·
O=C(O)c1ccc(-n2nc(C(F)(F)F)c3c2CCCC3)cc1	-1	2	-41%	2%	-1%	-1%
O=C(/C=C/c1cccc(F)c1)c1ccc(N2CCOCC2)cc1	50*	99*	0%	-8%	0%	-8%
Oc1ccc2ccccc2c1/C=N/Nc1nnc(-c2ncc[nH]2)c2ccccc12	48*	25	-228%	1%	?	2%
CCS(=O)(=O)c1nc(S(=O)(=O)c2ccc(C)cc2)c(N2CCCCCC2)s1	·	·	·	3%	·	·
O=C(COc1ccc(Br)cc1Cl)NC(=O)NC1CCCC1	·	·	·	5%	0%	·
COc1ccc(NC(=O)c2cc3ccccc3o2)cn1	36*	·	-18%	2%	-6%	2%
